# Screening data deposited in PubChem BioAssay by National Center for Advancing Translational Sciences (NCATS).
# An excerpt weighted towards active compounds, which were near 3.4% of everything screened.
# p53ts 39C tox = qHTS Screen for Compounds that Selectively Target Cancer Cells with p53 Mutations: Cytotoxicity of p53ts Cells at the Nonpermissive Temperature; 1.5% of 130,000 active; H1299-p53A138V viability at 39C, ATP luminescence, 24 h; Potency, µM (doses to about 46.1 µM), for the others: at the highest dose activity change, negative = cell killing, hits mostly cytotoxic; further: on the % scale 0 is the no-effect control and ±100 the full control effect; nearly all actives have a fitted effect of over 55% in size
# FLuc inh = qHTS Assay for Inhibitors of Firefly Luciferase; AID 411, 2009; Potency, µM (top dose mostly 57.1 µM), for inactives: top-dose activity change, negative = inhibition, actives largely listed as inhibitors; purified firefly luciferase, luminescence, 8 min; 2.2% of 72,000 active; Luciferin 4-monooxygenase (Photinus pyralis), P08659; further: on the % scale 0 is the no-effect control and ±100 the full control effect; nearly all actives have a fitted effect of over 40% in size
#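 Titration-based qHTS; buffer 50 mM imidazole pH 7.2, 50 mM KCl, 7 mM MgCl2, 10 uM ATP, 0.01% Tween 20, 0.05% BSA; luciferase/luciferin detector mix added after compound; 8 min, ambient; luminescence.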
# p53ts 32C kill = qHTS Screen for Compounds that Selectively Target Cancer Cells with p53 Mutations: Cytotoxicity of p53ts Cells at the Permissive Temperature; Potency, µM (top dose mostly 46.1 µM), inactives show at the highest dose activity change, negative = cytotoxicity, actives largely listed as cytotoxic; 0.93% of 130,000 active; AID 924, 2007; H1299-p53A138V at 32C, ATP luminescence viability, 24 h;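 further: 0% = DMSO and -100% = full killing by reference compound; nearly all actives have a fitted effect of over 55% in size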
#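 H1299-p53 A138V cells (temperature-sensitive p53) exposed 24 h to up to 46 uM compound at 32C, where p53 is wild-type in conformation. Viability read as ATP luminescence and normalised to DMSO and 100 uM tamoxifen. AC50 fitted with the Hill equation.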
# Tau fil binding = qHTS Assay for Tau Filament Binding. Microtubule-associated protein tau (Homo sapiens), P10636. 2% of 71,000 active. Potency, µM (top dose mostly 57.1 µM), for inactives: at the top dose activity change, negative = inhibition. recombinant tau filaments, thioflavin S fluorescence, 15 h; filaments grown with octadecylsulfate alongside compound. AID 596, 2007;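 further: on the % scale 0 is the no-effect control and ±100 the full control effect; actives lower thioflavin S fluorescence by blocking filaments or displacing dye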
# Target sequence (P10636 whole entry, looked up): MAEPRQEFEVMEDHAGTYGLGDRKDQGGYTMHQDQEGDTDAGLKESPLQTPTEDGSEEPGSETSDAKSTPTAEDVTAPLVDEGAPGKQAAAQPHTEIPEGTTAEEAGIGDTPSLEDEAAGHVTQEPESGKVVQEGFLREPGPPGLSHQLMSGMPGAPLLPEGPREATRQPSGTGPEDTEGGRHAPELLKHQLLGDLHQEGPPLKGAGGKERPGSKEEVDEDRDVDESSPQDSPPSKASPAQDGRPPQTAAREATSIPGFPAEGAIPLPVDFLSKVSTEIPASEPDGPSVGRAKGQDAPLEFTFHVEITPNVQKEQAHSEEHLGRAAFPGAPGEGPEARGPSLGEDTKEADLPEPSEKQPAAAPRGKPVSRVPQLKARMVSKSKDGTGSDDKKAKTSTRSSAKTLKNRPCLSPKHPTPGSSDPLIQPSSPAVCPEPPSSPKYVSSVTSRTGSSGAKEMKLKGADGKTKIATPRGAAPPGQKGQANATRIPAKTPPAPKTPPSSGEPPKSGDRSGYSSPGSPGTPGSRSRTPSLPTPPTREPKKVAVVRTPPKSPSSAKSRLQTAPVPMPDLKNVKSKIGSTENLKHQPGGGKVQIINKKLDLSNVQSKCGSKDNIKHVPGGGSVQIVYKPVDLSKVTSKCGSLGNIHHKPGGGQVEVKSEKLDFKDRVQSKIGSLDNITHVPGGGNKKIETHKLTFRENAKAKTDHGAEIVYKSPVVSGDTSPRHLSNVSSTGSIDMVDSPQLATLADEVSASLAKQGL
#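 Tau 2 uM in ThS buffer dispensed; compound added; 60 uM ODS added (finals 1 uM tau, 30 uM ODS); 15 h 37 C; fluor ex450/em510.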
# Imprint erasure = qHTS Assay for Compounds that Induce Erasure of Genomic Imprints; mouse ES Peg3-LacZ reporter, beta-gal luminescence, 40 h; Potency, µM (top dose mostly 60.7 µM), without a hit: at the highest dose activity change, positive = activation, most hits filed as activators; 0.02% of 110,000 active
#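 Each well holds 300 Peg3LacZ-Neo (maternal) female ES cells incubated 40 h at 37C, 5% CO2. LacZ is measured by BetaGlo luminescence, with AC50 and maximum efficacy derived from dose-response curves.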
# An asterisk follows results filed as active; ? = inconclusive; . = not tested or not shown; [ ] = another dose, or the depositor's remark. The call rests on the fitted dose curve; in most records, active means well fitted curve in the direction sought with a large enough effect; inconclusive means small, poorly fitted or top-dose-only effect, or another doubt; inactive means no such curve, though single readings can be large; an effect the other way counts as inactive or inconclusive. Potency means the concentration at half of the fitted maximal effect.
SMILES,p53ts 39C tox,FLuc inh,p53ts 32C kill,Tau fil binding,Imprint erasure
O=C(CSc1ccc(-c2ccc(F)cc2)nn1)N1CCCCC1,-13.9%,-4.2%,-2.0%,0.2%,-86.7%
COC(=O)c1ccc(NC(=O)CC2C(=O)N(c3ccccc3)C(=O)N2C2CCCC2)cc1 (configuration not stated),-20.0%,.,8.4%,.,-2.4%[10.9 µM]
O=C(c1cc2ccc3cccnc3c2[nH]1)N1CCCCC1,0.631µM*,.,1.58µM*,.,-79.2%[10.9 µM]
CCOc1ccc2c(ccc(/C=C\c3cc(C)c4cccnc4c3O)[n+]2C)c1,-27.6%[9.22 µM],-10.8%[11.4 µM],-17.3%[9.22 µM],0.631µM*,-25.6%[10.9 µM]
CC(=O)c1ccc(NC(=O)c2ccn[nH]2)cc1,10µM*,25.1µM*,12.6µM*,-5.9%,-76.7%
CC(=O)c1c(C)[nH]c(C(=O)Nc2ccc3c(c2)OCCO3)c1C,?,12.6µM*,?,-9.5%,-84.6%
NC(=O)c1ccccc1NS(=O)(=O)c1cccs1,3.8%,0.2%,-1.1%,7.9%,3.0%
CCOc1ccc(-c2cc(CCCC(=O)NCCCOC)no2)cc1,-27.6%,15.8µM*,?,16.0%,-34.1%
O=C(c1cc(C(F)(F)F)cc(C(F)(F)F)c1)N1CCC2(CCN(Cc3ccncc3)CC2)CC1,-17.3%,0.8%[11.4 µM],-10.9%,-4.5%,.
COc1ccc(NC(=O)Cn2c(SCc3ccc(F)cc3)nc3cccnc32)c(OC)c1,.,.,-26.5%,.,.
CCC(=O)Nc1ccc(Nc2ccccc2)cc1,2.9%,-8.7%,-6.3%,?,6.9%
COc1ccc(-c2cc([C@H](O)C3CCCCN3)c3ccccc3n2)cc1 (some centres not stated),.,.,.,.,-9.5%[10.9 µM]
O=C(Nc1cc(Cl)cc(Cl)c1)c1ccc(F)c(S(=O)(=O)NC2CCCCC2)c1,25.1µM*,.,?,.,14.9%[10.9 µM]
Cn1nnnc1SCc1ccc(C(=O)Nc2nccs2)cc1,5.01µM*,1µM*,?,2.51µM*,-39.7%
C[C@@]12C=CC(=O)C=C1CC[C@@H]1C2=CC[C@]2(C)[C@@H]1CC[C@H]2C(=O)CN1CCN(c2cc(N3CCCC3)nc(N3CCCC3)n2)CC1,23.3%,1.5%,2.2%,6.31µM*,.
O=c1cc(-c2ccccc2)oc2cc(O)c(O)cc12,2µM*,.,2.51µM*,.,-24.5%
COc1ccccc1NC(=O)c1cc2ccc3cccnc3c2[nH]1,7.94µM*,.,10µM*,.,-11.7%[10.9 µM]
CCC(=O)OCN1C(=O)C=CC1=O,-0.7%[9.22 µM],-2.5%[11.4 µM],9.6%[9.22 µM],-12.3%[11.4 µM],-36.6%[10.9 µM]
CCC1=Nc2cc(C(=O)N3CCC(C)CC3)ccc2Sc2ccc(C)cc21,-21.8%,.,30.2%,.,-8.0%[10.9 µM]
COc1ccc(CSc2nc3ncccc3[nH]2)cc1,.,.,15.8µM*,.,.
N#Cc1nc(Cc2cccc3ccccc23)oc1NCCN1CCCCC1,?,7.94µM*,-18.3%,25.6%,-68.3%
CCOC(=O)c1c(NC(=O)C2c3ccccc3Oc3ccccc32)sc(C)c1CC,29.4%,.,4.2%,.,-11.6%[10.9 µM]
COc1ccc(-n2ncc3c(Nc4cccc(C)c4)ncnc32)cc1,.,-0.3%[25.5 µM],.,.,.
Cc1ncoc1C(=O)Nc1ccccc1C(N)=O,-1.8%,0.0%,-9.7%,-4.2%,-10.2%
CC(C)=CCC/C(C)=C/CO/N=C1/C[C@@H](O)[C@@H](O)[C@@H]2[C@@H]3C(=O)N(Cc4ccc5c(c4)OCO5)C(=O)[C@H]3CC[C@H]12,9.2%[9.22 µM],0.4%[11.4 µM],-0.7%[9.22 µM],.,.
SMILES,p53ts 39C tox,FLuc inh,p53ts 32C kill,Tau fil binding,Imprint erasure
COc1ccc(-c2nc(-c3ccc(Br)o3)no2)cc1OC,-0.8%,-6.5%,-2.4%,180.3%,-24.3%
COc1ccc(Cn2c(C3CC3)nc3ccc(NC(C)=O)cc3c2=O)cc1,-5.1%,20µM*,-16.1%,224.4%,-67.8%
CCOc1ccccc1NC(=O)C(c1ccccc1)N1Cc2ccccc2C1=O (configuration not stated),.,.,-3.9%,.,.
O=C(Nc1cccc(F)c1)N1CCCC2(CCN(C(=O)c3csnn3)CC2)C1,0.8%,2.1%[11.4 µM],-8.6%,-2.1%,.
COc1cc(NC(=O)c2csc3c2CCCC3)ncn1,?,12.6µM*,?,21.4%,-59.1%
COc1cc2c(cc1NC(=O)CSCC(=O)O)oc1ccccc12,-19.4%,-7.0%,-13.1%,-4.0%,-6.3%
CCOC(=O)C1=C([Si](C)(C)C)c2ccccc2N(S(=O)(=O)C(F)(F)F)C1C(=O)OCC (configuration not stated),.,.,.,.,-22.8%
CN1CCN(C2=C(Cl)C(=O)N(C3CCCCC3)C2=O)CC1,?,0.7%,?,15.8µM*,-17.9%
CC(=O)NCCN=C(C)c1sc2ccccc2c1O,-13.4%,-23.3%,-28.0%,5.4%,-20.8%
O=C(c1csnn1)N1CCC2(CC1)CN(c1ccccn1)C2,3.3%,0.8%[11.4 µM],-4.3%,0.1%,.
COc1ccc(C(=O)c2oc3ccccc3c2N)cc1,-14.0%,-22.0%,-10.3%,12.6µM*,-8.1%
O=c1c(CCc2ccccc2)nc2cnc(N3CCNCC3)nc2n1Cc1ccc(F)cc1,12.6µM*,1.0%[11.4 µM],1.7%,26.6%,.
OCCNCCCOc1cccc(Cl)c1Cl,12.6µM*,0.6%,?,?,-33.9%
O=C(NCCN1CCCCC1)c1ccc(Cn2c(SCc3ccc(F)cc3)nc3cccnc32)cc1,7.94µM*,.,7.94µM*,.,-10.1%[10.9 µM]
C=C(C)OC(C)=O,12.4%,.,7.1%[1.84 µM],-4.0%,6.3%
O=C(c1cccc(F)c1)N1CCC2(CC1)CN(c1cccc(-c3ccccc3)c1)C2,-17.1%,-5.4%[11.4 µM],-12.0%,-12.5%,.
COc1ccc(NC(=O)CSc2nc3c([nH]c4ccccc43)c(=O)n2-c2ccccc2)c(OC)c1,-17.4%,.,-1.4%,.,9.8%[10.9 µM]
Cc1cc(C(=O)Nc2ccccn2)cs1,?,12.6µM*,?,-7.0%,-91.4%
CCOc1ccc(S(=O)(=O)N2CCN(c3c(C)cccc3C)CC2)c2ccccc12,6.7%,.,-4.9%,.,-9.8%[10.9 µM]
CC1CCCN(c2ncnc3c2cnn3-c2ccc(F)cc2)C1 (configuration not stated),2µM*,.,2µM*,.,-47.4%[10.9 µM]
CCOC(=O)Cc1csc(NC(=O)c2csc3c2CCCC3)n1,?,15.8µM*,-21.1%,15.0%,-29.9%
C[C@@H]1O[C@H](O[C@@H]2\C=C/C=C\C=C/C=C\C[C@H](C)OC(=O)/C=C\[C@H]3O[C@@H]3C[C@H](O)C[C@]3(O)C[C@@H](O)[C@@H](C(=O)O)[C@H](C2)O3)[C@@H](O)[C@H](N)[C@@H]1O (stereo in doubt),12.1%[20.6 µM],3.4%[25.5 µM],2.5%[20.6 µM],15.5%[25.6 µM],4.8%[16.8 µM]
Cc1cc(C(=O)CNCc2ccco2)c(C)n1-c1ccc(F)cc1,?,25.1µM*,?,6.1%,-15.6%
